Source: PubChem (National Center for Advancing Translational Sciences (NCATS))
TGFb SMAD3 inh – blocks TGF-b signaling | Potency, µM (series often up to 46.1 µM), without a hit: at the highest dose activity, negative = inhibition, usual class: inhibitors | hit rate 1.2% among 410,000 | HepG2 CAGA-GFP TGF-b/SMAD3 reporter, GFP fluorescence, 18 h; TGF-beta stimulated, 500 pg/mL final; further: potency means the concentration at half of the fitted maximal effect; on the % scale 0 is the no-effect control and ±100 the full control effect; nearly all actives have a fitted effect of over 65% in size
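Inhibition of TGF-beta-driven CAGA-GFP reporter expression in HEPG2 cells is measured by cellular GFP fluorescence after 18 h stimulation with 500 pg/mL recombinant TGF-beta in 1% FBS medium at 37 degrees C.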
IL1B secr inh – inflammasome signaling inhibition, IL-1 beta readout. hit rate 4.7% among 360,000. activity change, % at 57.5 µM. THP-1 LPS/ATP IL-1B secretion, AlphaLISA, 16 h; hits give low values. AID 743279; in the data active means activity change below about -50%; inconclusive means mostly about -30% to -49%; further: on the % scale 0 is the no-effect control and ±100 the full control effect
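Secreted IL-1B measured by AlphaLISA bead assay after 16 h compound exposure of THP-1 cells; compounds (final up to 57.5 uM) added 1 h before LPS (250 ng/mL) and ATP (1.25 mM) stimulation; lower signal means less secretion.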
HepG2 viability – HepG2 cytotoxicity, counter-screen for TGF-b inhibitors; Potency, µM (highest dose often 46.1 µM), for inactives: at the highest dose activity change, negative = cytotoxicity, hits mostly cytotoxic; HepG2 CAGA-GFP viability, ATP luminescence, 18 h; AID 588856; hit rate 0.76% among 410,000; further: potency means the concentration at half of the fitted maximal effect
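CellTiter-Glo luminescence gave cytotoxicity after 18 hours at 37 degrees C. The cells were HepG2 CAGA-GFP in 1% FBS DMEM, stimulated with 500 pg/mL TGF-beta after compound addition. %Activity was normalised to no-cell wells (complete cell-killing) and DMSO (no toxicity), and curves were fitted and classified.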
TDP1 block – TDP1 (human) enzyme inhibition; recombinant TDP1, AlphaScreen DNA substrate cleavage; Q9NUW8; AID 485290; Potency, µM (top dose mostly 130 µM), without a hit: at the top dose activity change, negative = inhibition, usual class: inhibitors; hit rate 0.28% among 350,000; further: potency means the concentration at half of the fitted maximal effect; on the % scale 0 is the no-effect control and ±100 the full control effect; nearly all actives have a fitted effect of over 40% in size
Target sequence (Q9NUW8 whole entry, looked up): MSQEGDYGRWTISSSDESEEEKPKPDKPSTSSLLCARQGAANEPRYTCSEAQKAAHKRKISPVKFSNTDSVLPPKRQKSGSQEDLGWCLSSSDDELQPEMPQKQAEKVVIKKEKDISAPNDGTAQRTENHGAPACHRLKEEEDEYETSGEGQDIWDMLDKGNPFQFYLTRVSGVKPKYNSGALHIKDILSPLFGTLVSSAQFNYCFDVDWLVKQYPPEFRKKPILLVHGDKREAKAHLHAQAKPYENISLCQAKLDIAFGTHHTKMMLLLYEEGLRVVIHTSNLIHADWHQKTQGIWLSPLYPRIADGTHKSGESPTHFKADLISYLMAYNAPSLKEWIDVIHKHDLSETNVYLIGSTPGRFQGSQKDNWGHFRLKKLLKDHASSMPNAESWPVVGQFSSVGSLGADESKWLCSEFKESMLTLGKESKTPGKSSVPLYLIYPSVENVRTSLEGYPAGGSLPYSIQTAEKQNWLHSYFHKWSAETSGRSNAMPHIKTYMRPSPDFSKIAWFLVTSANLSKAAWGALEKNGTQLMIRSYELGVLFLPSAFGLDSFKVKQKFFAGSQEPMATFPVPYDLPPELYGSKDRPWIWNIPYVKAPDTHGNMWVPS
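E. coli-derived human Tdp1, 1 nM final. Cpd preinc 15 min RT; substrate 15 nM final, 5 min RT; AS bead mix 10 ug/ml final, 10 min RT. Signal loss = tyrosine-FITC cleavage. No-enzyme wells = max signal.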
DT40 TDP1 CPT – DT40-hTDP1 cell growth loss with CPT. chicken DT40 Tdp1-/-;hTDP1 cells + 20 nM CPT, ATP luminescence, 48 h. Potency, µM (top dose mostly 46.2 µM), inactives show top-dose activity change, negative = growth inhibition, actives largely listed as inhibitors. hit rate 12% among 420,000. AID 686979; further: potency means the concentration at half of the fitted maximal effect; on the % scale 0 is the no-effect control and ±100 the full control effect; nearly all actives have a fitted effect of over 55% in size
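Cell growth measured by CellTiter-Glo luminescence after a minimum 48 h, 37 C compound exposure with 20 nM CPT in Tdp1-knockout DT40 cells stably expressing hTDP1, seeded 400/well; qHTS titration format.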
DT40 TDP1 no CPT – qHTS for Inhibitors of human tyrosyl-DNA phosphodiesterase 1 (TDP1): qHTS in cells in absence of CPT | DT40 Tdp1-/- hTDP1 cells, no CPT, ATP luminescence, 48 h | Potency, µM (series often up to 46.2 µM), without a hit: at the top dose activity change, negative = growth inhibition, actives largely listed as inhibitors | hit rate 15% among 420,000; further: potency means the concentration at half of the fitted maximal effect; on the % scale 0 is the no-effect control and ±100 the full control effect; nearly all actives have a fitted effect of over 55% in size
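Growth kinetics read by CellTiter-Glo luminescence after ≥48 hr at 37 °C. Cells: DT40 Tdp1-/- stably carrying human TDP1, 400 per well, compound exposure in the absence of CPT (DMSO vehicle).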
Numbers without * were called inactive; ? = inconclusive; . = no result shown; [ ] = another dose, or the depositor's remark. Sampled rows, rich in hits. Any-hit rate of the full collection: about 19%. Unless noted, the call rests on the fitted dose curve; in most records, active means well fitted curve in the direction sought with a large enough effect; inconclusive means small, poorly fitted or top-dose-only effect, or another doubt; inactive means no such curve, though single readings can be large; an effect the other way counts as inactive or inconclusive.

SMILES | TGFb SMAD3 inh | IL1B secr inh | HepG2 viability | TDP1 block | DT40 TDP1 CPT | DT40 TDP1 no CPT
CC(C)(C)c1ccc(C(=O)/C=C2\NC(=O)CS2)cc1 | 12% | -23 | 2% | 5% | 15µM* | 18µM*
COc1ccccc1CCC(=O)OCC(=O)c1c(N)n(CC(C)C)c(=O)n(C)c1=O | -29% | 32 | 6% | 4% | ? | -9%
COc1ccc(OC)c(C(O)c2nc3ccccc3n2C(C)C)c1 (stereo not drawn) | -21% | 9 | -4% | 9% | -4% | -16%
O=C(COc1ccc(F)cc1)Nc1nnc(S(=O)(=O)N2CCc3ccccc32)s1 | 13µM* | . | -29% | 3% | ? | ?
CCc1cc(C(=O)Nc2cnn(Cc3ccccc3C)c2)no1 | -7% | . | -4% | 0% | ? | ?
Cc1ccc(S(=O)(=O)N2CCCCC2)cc1NC(=O)c1ccc2c(=O)n3c(nc2c1)CCCCC3 | . | . | . | 3% | . | .
O=C(Nc1ccc(-c2cnco2)cc1)c1ccc(Cl)cc1 | 12% | ? | 10% | 0% | 9% | -6%
COc1ccc(S(=O)(=O)N2CCOCC2)cc1NC(=O)CN(C)Cc1c(F)cccc1Cl | ? | -66* | 2% | 2% | ? | 21µM*
O=C(CSc1ccc(Cl)cc1)c1ccco1 | -18% | -28 | -20% | -8% | 16µM* | 23µM*
Nc1c(N(CCC2=CCCCC2)C(=O)c2ccco2)c(=O)[nH]c(=O)n1Cc1ccccc1 | ? | 0 | 0% | -8%[0.505 µM] | ? | ?
Cc1cc(C(=O)OCC(=O)NCc2ccco2)c(C)n1-c1ccc(F)cc1 | ? | 21 | -4% | 8% | 0.65µM* | 0.82µM*
Cc1nc(CS(=O)(=O)c2ccc(Cl)cc2)sc1C(=O)O | 1% | 8 | -1% | -3% | 5% | -6%
O=C(c1ccco1)N1CCN(c2ncnc3c(-c4ccccc4)nsc23)CC1 | 1% | -7 | -15% | -4% | 18µM* | 21µM*
COC(=O)c1ccccc1NC(=S)NC(=O)c1ccccc1C | -13% | -8 | -8% | 5% | 23µM* | -20%
COc1cccc(CNC(=O)c2cc3c(C)nc4ccccc4c3o2)c1 | ? | -14 | -19% | 7% | 23µM* | 18µM*
CCOC(=O)c1ccc(NC(=O)CCc2nc(-c3cccc(C)c3)no2)cc1 | 0% | ? | -25% | 0% | ? | 16µM*
O=C(Cn1cnc2c(cnn2-c2ccc(F)cc2)c1=O)N1CCCc2ccccc21 | ? | -17 | -6% | -2% | -3% | -24%
COc1cccc(NC(=O)c2c(C)nn(-c3ccccc3)c2Cl)c1 | 8% | ? | 1% | . | ? | ?
O=[N+]([O-])c1ccc(N2CCCC2)cc1NCc1ccccc1 | 4% | 19 | -4% | -2% | -20% | ?
CCC(CC)C(=O)Nc1cccc(-c2ccc3nncn3n2)c1 | 20% | 19 | -1% | 1% | 0% | -25%
CC(C)N(Cc1ccccc1)C(=O)c1ccc2nsnc2c1 | -2% | 0 | 1% | 1% | ? | 21µM*
CC12CCC3C(CC3(C)C)C(C)(CCC1=O)O2 (stereo not drawn) | . | . | . | 10%[56.1 µM] | -3% | 2%
COc1ccc(-c2csc3ncnc(Oc4cccc5ccc(C)nc45)c23)cc1 | 0% | -9 | -14% | 3% | 16µM* | ?
CC(=O)N1CC(C)Sc2ccc(S(=O)(=O)NCCc3cccc(C)c3)cc21 (stereo not drawn) | ? | 3 | -9% | 1% | ? | 15µM*
COc1cc(CNC(C)c2ccccc2)cc(Cl)c1OCC(=O)Nc1ccccc1 (stereo not drawn) | -16% | 0 | -3% | 3% | 9.2µM* | 26µM*
SMILES | TGFb SMAD3 inh | IL1B secr inh | HepG2 viability | TDP1 block | DT40 TDP1 CPT | DT40 TDP1 no CPT
CC1(C)OC2C(CO)OC(n3cnc4c(=S)nc(N)[nH]c43)C2O1 (stereo not drawn) | ? | 18 | -36% | . | 12µM* | 15µM*
CC(C)(C)c1nnc2sc(SCC(=O)N3CCCCC3)nn2c1=O | -18% | -92* | 1% | 3% | ? | ?
CCCCCN(C(=O)CCC(=O)OCC(=O)N(C)Cc1ccccc1C)c1c(N)n(CCCC)c(=O)[nH]c1=O | -3% | -2 | 7% | -11% | -16% | -22%
CCOc1ccc(NS(=O)(=O)c2ccc3c(c2)N(C(C)=O)CCS3)cc1 | -16% | 0 | -2% | 1% | ? | ?
COc1ccc(NC(=O)c2c(C)noc2C)cc1S(=O)(=O)N1CCCCC1 | 1% | -8 | 0% | . | -11% | ?
N#CC1=C2SCN(C3CCCCC3)CN2C(=O)CC1c1ccc(Cl)cc1 (stereo not drawn) | -27% | . | -43% | -2% | 4.6µM* | ?
O=C(Nc1cccc(Cl)c1)Nc1ccc2nccnc2c1 | ? | ? | -35% | . | ? | ?
COc1ccccc1C(=O)Nc1ccc(OCc2cc(=O)n3ccsc3n2)cc1 | 1% | . | 2% | -1% | -22% | -16%
C=CC[C@@H](CC(=O)N[C@H](CO)Cc1ccccc1)C(=O)N[C@@H](COC(=O)[C@H](CC=C)CC(=O)OC(C)(C)C)Cc1ccccc1 | -17% | -17 | -25% | 0% | 21µM* | 23µM*
COc1ccc(S(=O)(=O)NCc2cccn2Cc2cccc(C)c2)cc1OC | ? | . | -18% | 14% | ? | ?
COc1cccc(/C=C/c2nc(C#N)c(NCCN(C)C)o2)c1 | -3% | . | -8% | 0% | -30% | ?
N#CC1=C(N)OC2=C(C(=O)CCC2)C1c1cc2c(cc1Br)OCO2 (stereo not drawn) | -1% | -10 | -3% | . | -4% | -14%
CCOc1ccccc1C(=O)Nc1ccc(C(=O)c2ccccc2)cc1 | -4% | -2 | -2% | 4% | 23µM* | ?
CCC(=O)N1CCc2cc(S(=O)(=O)CCC(=O)N3CCN(c4cccc(C)c4)C(C)C3)ccc21 (stereo not drawn) | -4% | . | -32% | 2% | 12µM* | 4.6µM*
CC(C)(CO)Cc1cc(C(C)(C)C)c(O)c(C(C)(C)C)c1 | ? | 3 | -53% | 11%[56.1 µM] | 18µM* | ?
